This is part of a sample that, as a whole, favours compounds with a hit. Of some 83,000 tested, about 20% had one in any assay.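 Activity criterion: percent growth below 10, measured after cells in 96-well plates were exposed to a single compound concentration for 48 hours.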 Activity calls are given as the source filed them.
Experiments:
Experiment in all cases: NCI-60 one-dose screen, 48 h (100 = growth as untreated, 0 = no growth, -100 = all killed)
Conditions in all cases: 10 µM unless noted
NCI-H23 lung = test system: NCI-H23 lung
NCI-H226 lung = test system: NCI-H226 lung
NCI-H322M lung = test system: NCI-H322M lung
HOP-62 NSCLC = test system: HOP-62 NSCLC
NCI-H460 lung = test system: NCI-H460 lung
HOP-92 NSCLC = test system: HOP-92 NSCLC
NCI-H522 lung = test system: NCI-H522 lung
A549/ATCC NSCLC = test system: A549/ATCC NSCLC
786-0 renal = test system: 786-0 renal
COLO 205 colon = test system: COLO 205 colon

Measured: growth

CCn1c(C)nc([N+](=O)[O-])c1Sc1nc(N)nc2nc[nH]c12
inactive: NCI-H23 lung 28.8% | NCI-H226 lung 44.3% | NCI-H322M lung 50.9% | HOP-62 NSCLC 24.9% | NCI-H460 lung 10.7% | HOP-92 NSCLC 54.9% | NCI-H522 lung 42.6% | A549/ATCC NSCLC 53.9% | 786-0 renal 24.6% | COLO 205 colon 67.9%

Nc1ncc(-c2ccc3ncnc(Nc4cncc(Cl)c4)c3c2)cn1
inactive: NCI-H23 lung 65.1% | NCI-H226 lung 55.2% | NCI-H322M lung 29.8% | HOP-62 NSCLC 65.6% | NCI-H460 lung 67.8% | NCI-H522 lung 55.5% | A549/ATCC NSCLC 65.4% | 786-0 renal 65.8% | COLO 205 colon 75.6%
active: HOP-92 NSCLC -0.664%

CCN(CC)C(=O)C1CCN(C(=O)c2ccccc2)CC1
inactive: NCI-H23 lung 95.1% | NCI-H226 lung 94.1% | NCI-H322M lung 99.4% | HOP-62 NSCLC 93.3% | NCI-H460 lung 104% | HOP-92 NSCLC 98.8% | NCI-H522 lung 90.8% | A549/ATCC NSCLC 104% | 786-0 renal 97.3% | COLO 205 colon 106%

CC(=O)Nc1ccc([I+]c2ccc([N+](=O)[O-])cc2)cc1
inactive: NCI-H23 lung 84.6% | NCI-H226 lung 79.9% | NCI-H322M lung 94.8% | HOP-62 NSCLC 96.4% | NCI-H460 lung 104% | HOP-92 NSCLC 90.5% | NCI-H522 lung 46.5% | A549/ATCC NSCLC 98.9% | 786-0 renal 98.3% | COLO 205 colon 63.4%

COc1ccc(-c2cc(-c3nnc(SC/C(=N\O)c4ccccc4)n3-c3ccccc3)c3ccccc3n2)cc1
inactive: NCI-H23 lung 94.6% | NCI-H226 lung 96.2% | NCI-H322M lung 101% | HOP-62 NSCLC 91.1% | NCI-H460 lung 104% | HOP-92 NSCLC 94.8% | NCI-H522 lung 87.2% | A549/ATCC NSCLC 96.8% | 786-0 renal 113% | COLO 205 colon 91.1%

CN(CCNCc1ccccn1)CCNCc1ccccn1
inactive: NCI-H23 lung 18.2% | NCI-H522 lung 18.9%
active: NCI-H226 lung -63.6% | NCI-H322M lung 9.06% | HOP-62 NSCLC 4.07% | NCI-H460 lung -7.2% | HOP-92 NSCLC -7.3% | A549/ATCC NSCLC 0.123% | 786-0 renal -3.78% | COLO 205 colon -5.61%

C=CC(=O)Nc1cccc(Nc2nc(Nc3ccc(OCCOC(F)F)cc3)ncc2F)c1
inactive: NCI-H23 lung 75.2% | NCI-H226 lung 22.5% | NCI-H322M lung 10.3% | HOP-62 NSCLC 29.1% | NCI-H460 lung 37.4% | A549/ATCC NSCLC 30.9% | 786-0 renal 20% | COLO 205 colon 63.5%
active: HOP-92 NSCLC -0.338% | NCI-H522 lung -7.77%

CCOC(=O)C1CSC(C)(C(=O)OCC)N1 (stereo not given)
inactive: NCI-H23 lung 99.5% | NCI-H226 lung 95.5% | NCI-H322M lung 104% | HOP-62 NSCLC 90.6% | NCI-H460 lung 106% | HOP-92 NSCLC 84.7% | NCI-H522 lung 76.7% | A549/ATCC NSCLC 98.9% | 786-0 renal 90.8% | COLO 205 colon 105%

Nc1nccc2c1ccn2-c1ccc(NC(=O)Nc2cccc(C(F)(F)F)c2)cc1
inactive: NCI-H23 lung 90% | NCI-H226 lung 81.9% | NCI-H322M lung 98.2% | HOP-62 NSCLC 94.2% | NCI-H460 lung 90.8% | HOP-92 NSCLC 57.4% | NCI-H522 lung 87.2% | A549/ATCC NSCLC 91.3% | 786-0 renal 110% | COLO 205 colon 92.1%

O=c1c2ccccc2[nH]n1Cc1ccc2c(c1)OCO2
active: NCI-H460 lung 0.543%
inactive: NCI-H23 lung 106% | NCI-H226 lung 92.6% | NCI-H322M lung 97.6% | HOP-62 NSCLC 97.1% | HOP-92 NSCLC 90.2% | NCI-H522 lung 99.4% | A549/ATCC NSCLC 99.6% | 786-0 renal 93.3% | COLO 205 colon 116%

Nc1nc(=S)ss1
inactive: NCI-H23 lung 98.7% | NCI-H226 lung 103% | NCI-H322M lung 100% | HOP-62 NSCLC 97.3% | NCI-H460 lung 110% | HOP-92 NSCLC 98.7% | NCI-H522 lung 94.2% | A549/ATCC NSCLC 97.5% | 786-0 renal 107% | COLO 205 colon 112%

C/C(=N/O)c1ccc(NC(=O)Cn2nc(-c3ccc(Cl)cc3)nc2N)cc1
inactive: NCI-H23 lung 92.7% | NCI-H226 lung 82.9% | NCI-H322M lung 92.4% | HOP-62 NSCLC 88.8% | NCI-H460 lung 100% | HOP-92 NSCLC 99.2% | NCI-H522 lung 68.7% | A549/ATCC NSCLC 79.3% | 786-0 renal 109% | COLO 205 colon 101%

O=S(=O)(CCN1CCOCC1)Nc1cc(-c2ccc3ncnc(Nc4ccc(F)c(Cl)c4)c3c2)cnc1Cl
inactive: NCI-H23 lung 28% | NCI-H226 lung 26.9% | NCI-H460 lung 14.8% | NCI-H522 lung 17.2% | A549/ATCC NSCLC 10.3%
active: NCI-H322M lung 0.347% | HOP-62 NSCLC -0.609% | HOP-92 NSCLC -20.8% | 786-0 renal 8.06% | COLO 205 colon -6.12%

COc1ccc(/C(Cl)=N/N=C(\Cl)c2cc(OC)c(OC)c(OC)c2)cc1OC(C)=O
inactive: NCI-H23 lung 99.2% | NCI-H226 lung 95.3% | NCI-H322M lung 95.1% | HOP-62 NSCLC 87.5% | NCI-H460 lung 97.4% | HOP-92 NSCLC 77.3% | NCI-H522 lung 50.2% | A549/ATCC NSCLC 86.5% | 786-0 renal 102% | COLO 205 colon 98.9%

COc1ccc(/C=N/C2=NNC(C)(c3ccccc3O)N2C(Cc2c[nH]c3ccccc23)C(=O)O)cc1 (stereo not given)
inactive: NCI-H23 lung 22.8% | NCI-H226 lung 53.2% | NCI-H322M lung 56.1% | HOP-62 NSCLC 32.7% | NCI-H460 lung 20.4% | NCI-H522 lung 18.9% | A549/ATCC NSCLC 42.5% | 786-0 renal 58.3%
active: HOP-92 NSCLC 2.13% | COLO 205 colon 8.42%

C#CC(=O)/C=C/CCCCCCC#CC(=O)CCC(=O)C#CCCCCCC/C=C/C(=O)C#C
active: HOP-92 NSCLC -42.3% | NCI-H522 lung -78.6% | 786-0 renal -46.9% | COLO 205 colon -0.795%
inactive: NCI-H23 lung 15% | NCI-H226 lung 122% | NCI-H322M lung 93.5% | HOP-62 NSCLC 61.2% | NCI-H460 lung 80% | A549/ATCC NSCLC 87.8%

Nc1ccc(S(=O)(=O)Nc2cc(I)cc(I)c2)cc1
inactive: NCI-H23 lung 93.6% | NCI-H226 lung 113% | NCI-H322M lung 94.8% | HOP-62 NSCLC 91.1% | NCI-H460 lung 109% | HOP-92 NSCLC 79.2% | NCI-H522 lung 90.1% | A549/ATCC NSCLC 112% | 786-0 renal 95.5% | COLO 205 colon 123%

COc1ccc(/C=C/C(=O)c2ccc(NC(=O)CSc3nnc(-c4cc(OC)c(OC)c(OC)c4)o3)cc2)cc1
inactive: NCI-H226 lung 12.9% | NCI-H322M lung 20.2% | HOP-62 NSCLC 43.8% | NCI-H460 lung 14.5%
active: NCI-H23 lung -17% | HOP-92 NSCLC -55.4% | NCI-H522 lung -76.4% | A549/ATCC NSCLC 7.85% | 786-0 renal -58.4% | COLO 205 colon -61.1%

Cc1ccc2oc(=O)cc(C3C(C#N)=C(N)Oc4c3ccc3ccccc43)c2c1 (stereo not given)
inactive: NCI-H23 lung 89.8% | NCI-H226 lung 87.1% | NCI-H322M lung 89.2% | HOP-62 NSCLC 63.7% | NCI-H460 lung 84.1% | HOP-92 NSCLC 87.3% | NCI-H522 lung 48.6% | A549/ATCC NSCLC 71.1% | 786-0 renal 81.3% | COLO 205 colon 70.3%

Oc1ccc(Cl)cc1Sc1cc(Cl)ccc1O
inactive: NCI-H23 lung 93.3% | NCI-H226 lung 88.4% | NCI-H322M lung 115% | HOP-62 NSCLC 98.4% | NCI-H460 lung 107% | HOP-92 NSCLC 63.6% | NCI-H522 lung 81.6% | A549/ATCC NSCLC 95.5% | 786-0 renal 110% | COLO 205 colon 105%

COc1cc([C@@H]2c3cc4c(cc3C(OC3O[C@@H]5COC(C)O[C@H]5[C@H](O)[C@H]3O)C3COC(=O)[C@@H]32)OCO4)cc(OC)c1O (stereo not given in full)
active: HOP-62 NSCLC -9.99% | NCI-H460 lung 7.32% | 786-0 renal -13.1%
inactive: NCI-H23 lung 14.3% | NCI-H226 lung 33.1% | NCI-H322M lung 115% | HOP-92 NSCLC 63.5% | NCI-H522 lung 24.3% | A549/ATCC NSCLC 29.7% | COLO 205 colon 60.6%

CCCCCCCCCCCCCCCCNc1ccccc1
inactive: NCI-H23 lung 102% | NCI-H226 lung 99.8% | NCI-H322M lung 83.8% | HOP-62 NSCLC 105% | NCI-H460 lung 105% | HOP-92 NSCLC 97.7% | NCI-H522 lung 64.6% | A549/ATCC NSCLC 59.7% | 786-0 renal 81.4% | COLO 205 colon 113%

COc1cc2c(/C=C3/C(=O)Nc4ccc(O)cc43)c(Cl)n(Cc3cc(OC)c(OC)c(OC)c3)c2cc1C
active: NCI-H460 lung 4.32% | HOP-92 NSCLC -5.18% | NCI-H522 lung 0.662% | COLO 205 colon 4.15%
inactive: NCI-H23 lung 41.9% | NCI-H226 lung 65.5% | NCI-H322M lung 48.8% | HOP-62 NSCLC 40.1% | A549/ATCC NSCLC 16.3% | 786-0 renal 15.8%

O=C(O)c1cccc2oc(-c3ccccc3O)nc12
inactive: NCI-H23 lung 54.4% | NCI-H226 lung 63% | NCI-H322M lung 58.7% | HOP-62 NSCLC 43.6% | NCI-H460 lung 25.2% | HOP-92 NSCLC 48.8% | NCI-H522 lung 31.4% | A549/ATCC NSCLC 42% | 786-0 renal 59.5% | COLO 205 colon 12.4%

O=C(Nc1ccccc1Cl)c1c[nH]c(=O)c(-c2ccc(N3CCCOC4(CC4)C3)cc2)c1
inactive: NCI-H23 lung 46.9% | NCI-H226 lung 50.9% | NCI-H322M lung 78% | HOP-62 NSCLC 69.7% | NCI-H460 lung 63.8% | HOP-92 NSCLC 70.4% | NCI-H522 lung 53.6% | A549/ATCC NSCLC 57.8% | 786-0 renal 68.2% | COLO 205 colon 81.4%

O=[N+]([O-])c1cccc2cc(S(=O)(=O)O)ccc12
inactive: NCI-H23 lung 105% | NCI-H226 lung 103% | NCI-H322M lung 107% | HOP-62 NSCLC 98.8% | NCI-H460 lung 110% | HOP-92 NSCLC 85% | NCI-H522 lung 83.8% | A549/ATCC NSCLC 74.2% | 786-0 renal 100% | COLO 205 colon 105%

COc1cc(/C=C2/Oc3cc4occc4c(OC)c3C2=O)ccc1OCC(=O)Nc1ccncc1
inactive: NCI-H23 lung 94.1% | NCI-H226 lung 95% | NCI-H322M lung 97.3% | HOP-62 NSCLC 85.7% | NCI-H460 lung 104% | HOP-92 NSCLC 97.4% | NCI-H522 lung 85.4% | A549/ATCC NSCLC 101% | 786-0 renal 101% | COLO 205 colon 107%

From PubChem BioAssay (NCI)
